# Compound activity deposited in PubChem by The Scripps Research Institute Molecular Screening Center.
# ssDAF-12 act: S. stercoralis DAF-12 nuclear receptor activators, primary screen, cell-based, luminescence, HEK293, GRIP1 co-expression, lit1-tk-luc | Nuclear hormone receptor DAF-12 (Strongyloides stercoralis) | HEK293 ssDAF-12/GRIP1 lit1-tk-luc reporter; % of 3 µM dafachronic acid response | activation, % at 6.8 µM | 370,000 tested, 1% active | AID 652126, 2013;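 active means activation above the mean over all tested compounds plus 3 SD, cut at about 0.9% in these data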;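 further: 0% = DMSO-only wells and 100% = 3 µM delta7-dafachronic acid wells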
# DAX1 inh-1: DAX1 (NR0B1) inhibitors on StAR promoter, primary screen, cell-based, luminescence, SF-1 (NR5A1), full-length DAX-1; 370,000 tested, 1.1% active; HEK293T StAR-luciferase reporter, SF-1/DAX-1 repression relief; AID 652010, 2013; inhibition, % at 6.8 µM;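 active means inhibition above the mean over all tested compounds plus 3 SD, cut at about 3.6% in these data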;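 further: 0% = DAX-1 cells with DMSO and 100% = cells lacking DAX-1 with DMSO; higher inhibition means more luminescence from relief of DAX-1 repression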
# hcDAF12 agonist: H. contortus DAF-12 nuclear receptor activators, primary screen, cell-based, luminescence, HEK293, lit1-tk-luc reporter; HEK293 hcDAF-12 lit1-tk-luc reporter; 0% DMSO, 100% Δ7-dafachronic acid; activation, % at 6.8 µM; 370,000 tested, 1.4% active;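 active means activation above the mean of all tested compounds plus 3 SD, cut at about 5.5% in these data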;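 further: 100% = response to 3 µM Δ7-dafachronic acid high control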
# hgDAF12 agonist: H. glycines DAF-12 receptor agonists, primary screen, cell-based, luminescence, HEK293, GAL4 fusion, UAS-luciferase; HEK293 GAL4-hgDAF12 UAS-luciferase reporter, agonist luminescence; normalized to butyrate control; activation, % at 6.8 µM; 370,000 tested, 1.8% active; AID 687014, 2013;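 active means activation above a cutoff set at the mean of all screened compounds plus 3 SD, cut at about 10% in these data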;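 further: 0% = DMSO wells and 100% = sodium butyrate wells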
# DAX1 inh-2: DAX1 (NR0B1) inhibitors, primary screen, cell-based, HEK293, Gal4-DAX1, luciferase luminescence. AID 504766, 2011. 340,000 tested, 0.99% active. Nuclear receptor subfamily 0 group B member 1 (Homo sapiens), P51843. inhibition, % at 6.75 µM. HEK293 Gal4-DAX1 luciferase reporter;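 active means inhibition above the mean over all tested compounds plus 3 SD, cut at about 4.2% in these data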;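 further: 0% = DAX1-transfected cells with DMSO and 100% = empty-vector control cells with DMSO; inhibition shows as a rise in luminescence from relieved DAX1 repression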
# Target sequence (P51843 207-470 limits assumed): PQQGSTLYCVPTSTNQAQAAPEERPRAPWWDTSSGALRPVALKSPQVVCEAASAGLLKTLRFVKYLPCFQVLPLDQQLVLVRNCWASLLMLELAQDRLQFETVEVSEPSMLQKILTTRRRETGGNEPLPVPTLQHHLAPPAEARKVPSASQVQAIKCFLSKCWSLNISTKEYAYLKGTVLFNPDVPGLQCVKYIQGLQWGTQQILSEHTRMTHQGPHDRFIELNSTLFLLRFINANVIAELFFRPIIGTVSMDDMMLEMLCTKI
# An asterisk follows results filed as active; · = no result shown. Only some compounds are listed: those with a hit (about 4.1% of all), similar ones and a draw of the others.
SMILES,ssDAF-12 act,DAX1 inh-1,hcDAF12 agonist,hgDAF12 agonist,DAX1 inh-2
COC(=O)[C@]1(C#N)CC(=O)N(C(C)C)[C@@H]1c1ccccc1,-1.5,0.9,0.1,7.1,·
CC(=O)Nc1ccc(SCC(=O)c2cc(C)n(-c3ccccc3)c2C)cc1,-2.5,-2.1,-6.5,-9.6,0.8
O=C(c1ccc2nc(Cc3cccc(Cl)c3)oc2c1)N1CCOCC1,-0.6,3.9*,6.0*,5.0,0.8
O=C(Nc1nccs1)c1ccc(CSc2ccccc2)o1,0.4,6.2*,1.6,9.5,0.3
C/C(CC(=O)Nc1ccc(N(C)C)cc1)=N\NC(=O)c1ccc(F)cc1,0.1,0.6,1.7,8.9,3.8
Cc1ccc(-c2cc(N)n(-c3ccc(C)cc3)n2)cc1,-0.4,2.0,2.0,5.9,2.4
COc1ccc(-n2c(SCC(=O)Nc3ccccc3-c3ccccc3)nnc2-c2ccco2)cc1,-1.6,-0.6,-3.6,-2.4,·
CC(=O)Nc1ccc(/C=C2\CCc3ccccc3C2=O)cc1,-0.6,1.6,6.1*,10.2,0.6
CCOC(=O)Cc1nnc(NC(=O)COc2ccc(OC)cc2)s1,-1.5,0.3,3.0,-2.0,4.7*
Cn1c(Cn2c(=O)sc3ccccc32)nnc1SCC(=O)NC1CCCC1,-0.1,0.5,0.9,1.9,5.2*
CN1CCc2c1nc1ccccc1c2N (tested in a mixture with another compound),-0.3,0.0,2.8,1.5,0.8
COC(=O)C1CN(Cc2cn(Cc3ccc(F)cc3)nn2)CCS(=O)(=O)N1Cc1ccccc1 (configuration not stated),-2.3,-1.1,-0.6,-2.0,·
CN(CC1CCOCC1)C(=O)CC1C(=O)NCCN1CC1CCCCC1 (configuration not stated),-1.0,-0.5,-2.9,1.6,5.7*
CCN(CC)CC(=O)Nc1ccc(-c2nc3cc(NC(=O)CN(CC)CC)ccc3o2)cc1,1.0*,-1.3,0.6,6.1,0.7
COc1ccc(CN2C[C@]3(C=C4CCCCC4n4c(=O)n(-c5ccccc5)c(=O)n43)N=C2NC(=O)c2ccccc2)c(OC)c1 (some centres not stated),-1.4,-1.0,-0.9,-5.7,·
COc1ccc(C(=O)c2c3ccc(OC)cc3[n+]([O-])n2Cc2ccc(C(N)=O)cc2)cc1,0.7,0.3,6.3*,3.9,2.3
O=C(CSc1cccs1)Nc1ccc(Cl)cc1,-1.0,0.5,1.9,3.9,4.9*
O=C(Nc1cccc2ccccc12)c1ccc([N+](=O)[O-])cc1,-1.2,0.1,-2.4,1.1,-0.8
COc1ccc(C(=O)O/N=C(\N)c2ccccc2Cl)cc1OC,-0.3,0.5,2.6,8.0,-0.9
Cc1nn(-c2ccccc2)c2sc(C(=O)NCC3CCCO3)cc12 (configuration not stated),-1.5,-1.7,-0.4,-0.5,·
FC(F)(F)c1ccccc1Cn1ccc2ccc(-c3ccc4ccn(Cc5ccccc5)c4c3)cc21,-0.9,0.0,0.3,4.3,·
COCCCn1c(=O)c2sccc2n(Cc2ccc(C)cc2)c1=O,1.0*,0.0,-0.8,-1.8,0.5
CC(NC(=O)C1CCC(CNc2c(N3CCCCC3)c(=O)c2=O)CC1)c1ccccc1 (configuration not stated),-1.2,0.3,0.2,-0.6,5.8*
Cc1nc2ccc(C(=O)N3CCN(C(=O)OCc4ccccc4)CC3)cc2n1C1CCCC1,-1.4,-1.1,-3.8,-1.6,·
Nc1nnc(CC(=O)N/N=C/c2ccc(-c3ccc(F)cc3)o2)s1,-1.9,0.3,-1.7,-0.9,·
C=CCn1c(=NC(=O)c2cccc(N3C(=O)CCC3=O)c2)sc2cccc(OC)c21,-1.1,-0.6,-2.2,0.3,4.8*
FC(F)(F)c1nnc2c(Sc3ccccn3)nc3ccccc3n12,-0.1,0.4,5.6*,6.8,0.7
COC(=O)C1=C(C)N(Cc2ccccc2C(F)(F)F)C(=NCc2cccc(C(F)(F)F)c2)NC1CCc1ccccc1 (configuration not stated),-0.4,-0.6,-0.3,-0.7,·
Cc1ccc(CONC(=O)c2cccc([N+](=O)[O-])c2)cc1,-1.5,-1.3,-1.2,3.4,4.7*
CCc1ccc(Nc2ncc3c(n2)CC(C)(C)CC3=O)cc1,-0.9,1.3,2.1,6.7,7.1*
